Drawing on PubChem BioAssay (NCI), this text covers growth for 40 compounds.

The panel holds about 83,000 compounds, 20% with a hit somewhere; the sample as a whole holds those more often.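 In brief: 96-well plates, 48 h treatment, single concentration, percent growth endpoint.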 Activity calls are given as the source filed them. The calls were made as follows: active = growth percent below 10; inactive = the rest.

The assay relates to MDA-MB-468 breast. The assay can be described thus: NCI-60 one-dose screen, 48 h (100 = growth as untreated, 0 = no growth, -100 = all killed). Particulars: 10 µM unless noted.
For `COc1cc2c(cc1OC)C(=O)C(CC1CCN(C(=O)Nc3ccc(C)cc3)CC1)C2` (stereo not given), the growth is 93.1% (inactive). On to `C[C@@H]1[C@H]2[C@H](C=C3[C@@H]4CC[C@H]5Cc6nc7c(nc6C[C@]5(C)[C@H]4C[C@@H](O)[C@@]32C)C[C@@H]2CC[C@H]3C4=C[C@@H]5O[C@@]6(CC[C@](C)(CO)O6)[C@@H](C)[C@@]5(O)[C@@]4(C)[C@H](O)C[C@@H]3[C@@]2(C)C7)O[C@]12CCC(C)(C)O2`, for which the growth is 11.8% (inactive). As to `COC(OC)c1ccccc1`, the growth was 107% (inactive).

With `CC(=O)Nc1ccc(-n2c(O)c(/C=N/NC(=O)Cc3ccccc3Nc3c(Cl)cccc3Cl)sc2=S)cc1`, the growth was 94.2% (inactive).

In the case of `COc1cc(N2CCC(N3CCN(C)CC3)CC2)ccc1Nc1ncnc(Nc2ccccc2S(=O)(=O)C(C)C)n1`, the growth was 110% (inactive). As for `NNc1cccc(/C=C/c2ccccc2)cc1=O`, the growth is 38.3% (inactive). Turning to `COC(=O)c1c(C)nc(C)c2c1C(=O)C(Br)=C(NCCN1CCOCC1)C2=O`, the growth was 83.4% (inactive). In the case of `Oc1ccc2ccccc2c1N=Nc1nccs1` it was -48.6% (active); in that of `CCc1ccc(OC(=O)CCl)cc1`, 116% (inactive). As for `COc1ccc(/C=C(\C#N)n2nnc3ccc(Cl)cc32)cc1`, the growth was 28.9% (inactive).

`O=[N+]([O-])c1ccc(-c2nc(-c3ccccc3)c(-c3ccccc3)n2-c2ccccc2)cc1`: the growth was 2.29% (active). As for `O=C(/C=C(O)/C=C/c1ccc(SC(F)(F)F)cc1)/C=C/c1ccc(SC(F)(F)F)cc1`, the figure is 100% (inactive); as for `CNCc1cccc2c1OCCOCCOCCNS(=O)(=O)c1ccc(cc1)-c1cnc(N)c(n1)C(=O)N2`, 35.6% (inactive).

Regarding `O=C(Nc1cccc(-n2cc(-c3ccncc3)c(-c3cc(O)cc(Cl)c3)n2)c1)c1cc(C(F)(F)F)cc(C(F)(F)F)c1`, the growth is 31.2% (inactive). In the case of `Cc1nn(C)c2ncnc(N/N=C/c3cccc(O)c3O)c12` it was -11% (active); in that of `COc1cc(NCCCCN=C(N)NC(N)=NC(C)C)c2ncccc2c1`, -61.8% (active). In the case of `O[C@H]1[C@H]2c3cc4c(cc3CN3CCC(=C[C@@H]1O)[C@H]23)OCO4`, the growth is 20.7% (inactive). `C=C1CC[C@@H]2C(C)(C)[C@@H](O)CC[C@@]2(C)[C@@H]1COc1ccc2ccc(=O)oc2c1`: the growth is 53.1% (inactive). Consider `CC(C)[C@@H]1CC[C@]2(CO2)[C@@H]2C(=O)OCC(C(=O)O)=C[C@H]21`, for which the growth was 7.72% (active). For `CC1=NN(c2ccc(S(=O)(=O)O)cc2Cl)C(=O)C1`, the growth was 107% (inactive). `COC(=O)N1CCN(CCNCc2ccc(NC(=O)c3ccc(C)c(C#Cc4cnc5cccnn45)c3)cc2C(F)(F)F)CC1`: the growth is -8.93% (active). Consider `COc1ccc(-c2cc(=O)oc3c4c(ccc23)OCN(Cc2ccc(F)cc2)C4)cc1`, for which the growth was 16.1% (inactive). In the case of `O=c1n(CC2CO2)c(=O)n(CC2CO2)n1CC1CO1` (stereo not given), the growth was 25.6% (inactive). In the case of `O=C1C[C@H](Sc2nc(-c3ccc(F)cc3)cc(C(F)(F)F)n2)[C@H]2CO[C@@H]1O2` it was 71.4% (inactive). Take `C=C1C(=O)O[C@H]2[C@H]1CC/C(CNC(=O)c1c[nH]c3ccc(F)cc13)=C\CC[C@@]1(C)O[C@@H]21`: the growth was -55.8% (active).

For the compound `C=C1C(=O)O[C@H]2[C@H]1CC/C(COC(=O)c1c[nH]c3ccccc13)=C\CC[C@@]1(C)O[C@@H]21`, the growth is -68.5% (active). For `COc1ccc(Nc2[nH]n(C3=Nc4ccccc4Sc4ccccc43)c(=O)c2C#N)cc1`, the growth is -3.96% (active). In the case of `CCOc1ccc(Cc2nccc3cc(OCC)c(OCC)cc23)cc1OCC`, the growth was 61.4% (inactive). With `CSc1nc(N)c2c(n1)N(C)C=NS2(=O)=O`, the growth is 107% (inactive).

For the compound `CC(=O)c1cccc(N(C)S(=O)(=O)c2ccc(C)cc2)c1`, the growth is 111% (inactive). In the case of `C=CCn1c(C)nc2ccc(Nc3nc(Nc4ccc(F)cc4)nc4ccccc34)cc21` it was 49.3% (inactive). Turning to `O=C(Nc1nc2ccccc2[nH]1)C(=O)Nc1nc2ccccc2[nH]1`, the growth is 103% (inactive). Regarding `CCSc1nc(NC)c2cc(-c3ccc(C(F)(F)F)cc3)ccc2n1`, the growth is 110% (inactive). In the case of `[2H]C([2H])([2H])Oc1c(F)cccc1/C=C/C(=O)/C=C(O)/C=C/c1cccc(F)c1OC([2H])([2H])[2H]`, the growth is 98.3% (inactive). In the case of `Cc1cc(=O)c2c(C)ccc(C)c2[nH]1`, the growth is 96.8% (inactive). Take `CCCCC1COc2cccc3c(SCC(=O)N(C)c4cccc5ccccc45)cc[n+]1c23` (stereo not given): the growth was 92.2% (inactive). On to `C=C(C[n+]1ccccc1)[C@@H]1CC[C@]2(C(=O)OC)CC[C@]3(C)[C@H](CC[C@@H]4[C@@]5(C)CC[C@H](O)C(C)(C)[C@@H]5CC[C@]43C)[C@@H]12`, for which the growth is 86.3% (inactive).

Take `COc1ccc(-c2cc3c(nn2)-c2ccccc2C3=O)cc1`: the growth is -4.8% (active). Take `COc1cc(C2NC(=O)C(C#N)=C(Nc3cccc(C)c3)S2)ccc1O` (stereo not given): the growth is 96.6% (inactive).

Consider `C[C@H](CCCC(=O)NCC#CCN1CCN(C)CC1)[C@H]1CC[C@H]2[C@@H]3CC[C@@H]4CC(=O)CC[C@]4(C)[C@H]3CC[C@]12C`, for which the growth is 91% (inactive).
